Test results from PubChem BioAssay (NCI).
“And” between values parts separate entries of the source, which are not always exact repeats. Identical values can stand only once. The panel holds about 83,000 compounds, 20% with a hit somewhere; the sample as a whole holds those more often.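 Cells were grown in 96-well plates and exposed to the test compound at a single concentration for 48 hours; results are reported as percent growth, with values below 10 considered active.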 The source made the active and inactive calls.

Experiments:
Experiment in all cases: NCI-60 one-dose screen, 48 h (100 = growth as untreated, 0 = no growth, -100 = all killed)
UACC-62 melanoma = settings: 10 µM unless noted
TK-10 renal = settings: 10 µM unless noted
MCF7 breast = settings: 10 µM unless noted
HL-60(TB) leukemia = settings: 10 µM unless noted
NCI-H460 lung = settings: 10 µM unless noted
786-0 renal = settings: 10 µM unless noted
DU-145 prostate = settings: 10 µM unless noted
SF-268 CNS = settings: 10 µM unless noted
SF-539 CNS = settings: 10 µM unless noted
M14 melanoma = settings: 10 µM unless noted
HCT-15 colon = settings: 10 µM
SNB-75 CNS = settings: 10 µM unless noted
PC-3 prostate = settings: 10 µM unless noted
ACHN renal = settings: 10 µM unless noted
CAKI-1 renal = settings: 10 µM unless noted
MOLT-4 leukemia = settings: 10 µM
OVCAR-3 ovarian = settings: 10 µM unless noted
NCI/ADR-RES ovarian = settings: 10 µM unless noted
SW-620 colon = settings: 10 µM unless noted
KM12 colon = settings: 10 µM unless noted

## O=C1NC(=O)C(CCC(=O)c2cccc3ccccc23)C(=O)N1
UACC-62 melanoma
  growth: 77.1% [100 µM] (inactive) and 44.6% [100 µM] (inactive)
TK-10 renal
  growth: 106% [100 µM] (inactive) and 8.08% [100 µM] (active)
MCF7 breast
  growth: 91% [100 µM] (inactive) and 51.9% [100 µM] (inactive)

## COc1ccc2c(c1)/C(=C\c1c[nH]c3ccc(F)cc13)C(=O)N2
HL-60(TB) leukemia
  growth: 88.3% (inactive)

## N#CCN1C(=O)C(Cc2ccccc2)N=C(c2cccc(O)c2)c2ccc(Cl)cc21 (centres undefined)
UACC-62 melanoma
  growth: 103% [30 µM] (inactive)
TK-10 renal
  growth: 102% [30 µM] (inactive)
MCF7 breast
  growth: 100% [30 µM] (inactive)

## Cc1ccc(S(=O)(=O)N/N=C/C2(c3ccccc3)CC2)cc1
HL-60(TB) leukemia
  growth: 98.7% (inactive)

## Nc1cccc2cccc(O)c12
HL-60(TB) leukemia
  growth: 82.9% (inactive)

## O=C(O)CCC1N=C(c2cccc(O)c2)c2ccccc2NC1=O (centres undefined)
UACC-62 melanoma
  growth: 88.5% [30 µM] (inactive)
TK-10 renal
  growth: 96.4% [30 µM] (inactive)
MCF7 breast
  growth: 83.2% [30 µM] (inactive)

## CN(N)/N=N/c1nc[nH]c1C(N)=O
UACC-62 melanoma
  growth: -13.9% [100 µM] (active) and 0.502% [100 µM] (active)
TK-10 renal
  growth: 5.8% [100 µM] (active) and 2.21% [100 µM] (active)
MCF7 breast
  growth: 19% [100 µM] (inactive) and 4.05% [100 µM] (active)

## CCOC(=O)C1C(c2ccccc2)C2(C#N)C(=N)OC1(C)C2(C#N)C#N (centres undefined)
UACC-62 melanoma
  growth: -70.2% [100 µM] (active) and -92.1% [100 µM] (active)
TK-10 renal
  growth: -32.2% [100 µM] (active) and -95.8% [100 µM] (active)
MCF7 breast
  growth: -22.3% [100 µM] (active) and -82.1% [100 µM] (active)

## NC(=O)OCC(CO)(c1ccccc1)c1ccccc1
NCI-H460 lung
  growth: 107% (inactive)
786-0 renal
  growth: 96.7% (inactive)
DU-145 prostate
  growth: 104% (inactive)
SF-268 CNS
  growth: 101% (inactive)
SF-539 CNS
  growth: 96.8% (inactive)
M14 melanoma
  growth: 99.5% (inactive)
HCT-15 colon
  growth: 98.8% (inactive)
SNB-75 CNS
  growth: 89.2% (inactive)
PC-3 prostate
  growth: 93.2% (inactive)
UACC-62 melanoma
  growth: 115% (inactive)
TK-10 renal
  growth: 97.7% (inactive)
ACHN renal
  growth: 98.1% (inactive)
CAKI-1 renal
  growth: 91.8% (inactive)
HL-60(TB) leukemia
  growth: 114% (inactive)
MOLT-4 leukemia
  growth: 98.7% (inactive)
OVCAR-3 ovarian
  growth: 100% (inactive)
NCI/ADR-RES ovarian
  growth: 108% (inactive)
SW-620 colon
  growth: 107% (inactive)
MCF7 breast
  growth: 99.3% (inactive)
KM12 colon
  growth: 96.6% (inactive)

## CCCCCCCCCCCCNc1ncnc2[nH]ncc12
HL-60(TB) leukemia
  growth: 74.4% (inactive)

## O=C(O)CN1C(=O)C(Cc2ccccc2)N=C(c2cccc(O)c2)c2ccccc21 (centres undefined)
UACC-62 melanoma
  growth: 90.1% [30 µM] (inactive)
TK-10 renal
  growth: 96% [30 µM] (inactive)
MCF7 breast
  growth: 79% [30 µM] (inactive)

## O=C1/C(=C\c2ccc(Br)o2)SC(=S)N1CCc1ccc(O)cc1
HL-60(TB) leukemia
  growth: 42.2% (inactive)

## C=C1C(=O)O[C@H]2[C@H]1CC/C(COC(=O)/C=C\C(=O)NCc1ccc(Cn3c(=O)sn(CCCCC)c3=O)cc1)=C\CC[C@@]1(C)O[C@@H]21
HL-60(TB) leukemia
  growth: -17.6% (active)

## COc1ccc(OC)c(/C=C/c2nc(SC)n(-c3ccc(Cl)cc3)n2)c1
HL-60(TB) leukemia
  growth: 65.7% (inactive)

## NC(=O)CN1C(=O)C(Cc2ccc(O)cc2)N=C(c2cccc(O)c2)c2ccccc21 (centres undefined)
UACC-62 melanoma
  growth: 80.7% [30 µM] (inactive)
TK-10 renal
  growth: 106% [30 µM] (inactive)
MCF7 breast
  growth: 75.5% [30 µM] (inactive)

## Cc1cc(C)c2c(Nc3ncnc4c3sc3nc(C)cc(C)c34)n[nH]c2n1
HL-60(TB) leukemia
  growth: 99% (inactive)

## O=C(O)CNC(=O)c1ccccc1
NCI-H460 lung
  growth: 103% (inactive)
786-0 renal
  growth: 100% (inactive)
DU-145 prostate
  growth: 119% (inactive)
SF-268 CNS
  growth: 107% (inactive)
SF-539 CNS
  growth: 89% (inactive)
M14 melanoma
  growth: 99.4% (inactive)
HCT-15 colon
  growth: 98% (inactive)
SNB-75 CNS
  growth: 93.7% (inactive)
PC-3 prostate
  growth: 102% (inactive)
UACC-62 melanoma
  growth: 103% (inactive)
ACHN renal
  growth: 102% (inactive)
CAKI-1 renal
  growth: 83.2% (inactive)
OVCAR-3 ovarian
  growth: 105% (inactive)
NCI/ADR-RES ovarian
  growth: 101% (inactive)
SW-620 colon
  growth: 99.7% (inactive)
MCF7 breast
  growth: 104% (inactive)
KM12 colon
  growth: 105% (inactive)

## CCCCCN1C(=O)C(CO)N=C(c2cccc(O)c2)c2ccccc21 (centres undefined)
UACC-62 melanoma
  growth: 81.1% [30 µM] (inactive)
TK-10 renal
  growth: 91% [30 µM] (inactive)
MCF7 breast
  growth: 91.1% [30 µM] (inactive)

## CC[n+]1ccc2c(c1)C(=O)c1nccc3c1c-2nc1ccccc13
HL-60(TB) leukemia
  growth: -31.8% (active)

## NC(=O)CN1C(=O)C(Cc2ccccc2)N=C(c2cccc(O)c2)c2ccccc21 (centres undefined)
UACC-62 melanoma
  growth: 97.8% [30 µM] (inactive)
TK-10 renal
  growth: 102% [30 µM] (inactive)
MCF7 breast
  growth: 96.4% [30 µM] (inactive)

## CSc1nc2sc3cccc(Cl)c3n2c(=N)c1C#N
HL-60(TB) leukemia
  growth: 91.8% (inactive)

## C/C(=N/OC(=O)N(C)C)c1cc(Cl)ccc1Cl
NCI-H460 lung
  growth: 105% (inactive)
786-0 renal
  growth: 97.8% (inactive)
DU-145 prostate
  growth: 105% (inactive)
SF-268 CNS
  growth: 99.4% (inactive)
SF-539 CNS
  growth: 103% (inactive)
M14 melanoma
  growth: 109% (inactive)
HCT-15 colon
  growth: 100% (inactive)
SNB-75 CNS
  growth: 82.1% (inactive)
PC-3 prostate
  growth: 106% (inactive)
UACC-62 melanoma
  growth: 108% (inactive)
TK-10 renal
  growth: 97.7% (inactive)
ACHN renal
  growth: 100% (inactive)
CAKI-1 renal
  growth: 98.9% (inactive)
HL-60(TB) leukemia
  growth: 95.1% (inactive)
MOLT-4 leukemia
  growth: 89.7% (inactive)
OVCAR-3 ovarian
  growth: 105% (inactive)
NCI/ADR-RES ovarian
  growth: 99.4% (inactive)
SW-620 colon
  growth: 101% (inactive)
MCF7 breast
  growth: 97.8% (inactive)
KM12 colon
  growth: 106% (inactive)
